Measured values from PubChem BioAssay AID1851 (National Center for Advancing Translational Sciences (NCATS), 2009).
Values joined by “and” are separate entries in the source; they are usually repeats but may differ in a detail not shown here. Identical values can stand only once. Out of some 16,000 compounds screened, about 5,800 (36%) were called active. About 23% were inconclusive and are not listed. Calls come from the whole dose curve; as a rule, active = well fitted curve in the direction sought with a large enough effect; inconclusive = small, poorly fitted or top-dose-only effect, or effect the other way; inactive = no such curve, though single readings can be large or run the other way. This is one part of the list. Some structures have more than one record in an assay (separate samples or runs), and their calls can disagree.

target: Cytochrome P450 2C19 (Homo sapiens) (UniProt P33261); assay: Cytochrome panel assay with activity outcomes; settings: recombinant CYP, pro-luciferin dealkylation, luminescence, p450-cyp2c19; series mostly up to 57.1 µM; activity, negative = inhibition: at the top concentration
% is set by controls: 0 for no effect and ±100 for the full control effect.

Cytochrome P450 2C19 (Homo sapiens), sequence (P33261 whole entry, looked up): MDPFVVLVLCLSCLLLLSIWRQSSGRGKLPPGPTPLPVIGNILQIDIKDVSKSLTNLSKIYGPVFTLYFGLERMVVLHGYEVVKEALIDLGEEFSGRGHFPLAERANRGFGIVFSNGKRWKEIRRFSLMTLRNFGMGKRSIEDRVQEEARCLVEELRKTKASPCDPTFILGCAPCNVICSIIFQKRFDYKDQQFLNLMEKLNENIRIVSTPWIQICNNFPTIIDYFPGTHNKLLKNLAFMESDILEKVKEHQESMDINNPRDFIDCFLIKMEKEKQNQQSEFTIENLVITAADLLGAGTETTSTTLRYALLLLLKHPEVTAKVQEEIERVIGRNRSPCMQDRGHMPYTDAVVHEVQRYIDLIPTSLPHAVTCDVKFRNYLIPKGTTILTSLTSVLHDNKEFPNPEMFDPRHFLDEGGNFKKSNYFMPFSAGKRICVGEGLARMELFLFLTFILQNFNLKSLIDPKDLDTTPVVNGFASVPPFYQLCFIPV

Row | SMILES | activity, negative = inhibition | AC50
1 | c1cc(CN2CCC3(CCNCC3)CC2)ccn1 | -9.72% (inactive) | –
2 | COC(=O)[C@@H]1[C@@H](O)[C@@]2(O)c3c(OC)cc(OC)cc3O[C@@]2(c2ccc(OC)cc2)[C@H]1c1ccccc1 | 8.06% [at 11.4 µM] (inactive) | –
3 | Brc1c(NC2=NCCN2)ccc2nccnc12 | -34.5% (inactive) | –
4 | O=C(Nc1ccccc1)N1CC2(CCN(C(=O)Oc3ccccc3)CC2)C1 | – | inactive
5 | CCCCn1c(O)c(C=NCCN2CCCCC2)c(=O)[nH]c1=O | -13.8% (inactive) | –
6 | CC(=O)NCCc1c[nH]c2ccccc12 | – | 10 µM (active)
7 | O=C(O)CP(=O)(O)c1ccc(Cl)cc1 | -4.15% (inactive) | –
8 | Clc1ccccc1-c1cncnc1NCCc1cnc[nH]1 | – | 0.0126 µM (active)
9 | CCN1CCN(Cc2cc(OC)c(OC)cc2[N+](=O)[O-])CC1 | 32.1% (inactive) | –
10 | CC(=Nc1c(C)n(C)n(-c2ccccc2)c1=O)c1c(O)n(Cc2ccccc2)c(=O)[nH]c1=O | -15.7% (inactive) | –
11 | C[C@H]1CCCC=CC2C[C@H](O)C[C@@H]2[C@H](O)/C=C\C(=O)O1 (stereo partly specified) | -16.3% (inactive) | –
12 | COc1ccc2[nH]c3c(c2c1)CCNC3 | 0.139% (inactive) | –
13 | CC(C)(C)CC(=O)NC(=S)Nc1ccccc1C(F)(F)F | – | 3.16 µM (active)
14 | c1ccc(CN2CCC3(CCNCC3)CC2)cc1 | – | 5.01 µM (active)
15 | CCCN1CCc2cc(O)cc3c2[C@H]1Cc1ccc(O)c(O)c1-3 | -21.6% (inactive) | –
16 | C[C@H](CN(C)C)C(C#N)(c1ccccc1)c1ccccc1 | 31.1% [at 11.4 µM] (inactive) | –
17 | Cc1o[nH]c(=O)c1C[C@@H](N)C(=O)O | -36.4% (inactive) | –
18 | CCNC(=O)O/N=C(\C)c1sc(-c2ccccc2)nc1C | – | 11.2 µM (active)
19 | CN(C)[C@H]1C(=O)C(C(N)=O)=C(O)[C@]2(O)C(=O)C3=C(O)c4c(O)cccc4[C@@](C)(O)[C@H]3C[C@@H]12 | – | inactive
20 | N=C(N)c1ccc(-c2ccc(-c3ccc(C(=N)N)cc3)o2)cc1 | 37% [at 11.4 µM] (inactive) | –
21 | COC(=O)N1CCN(C(=O)Cc2ccc(Cl)c(Cl)c2)[C@H](CN2CCCC2)C1 | – | inactive and 25.1 µM (active)
22 | COC(=O)C(O)(c1c(C)[nH]c2ccccc12)C(F)(F)F (stereo unspecified) | – | 5.01 µM (active)
23 | c1ccc(CN2CCN(Cc3ccc4c(c3)OCCO4)CC2)cc1 | -23.7% (inactive) | –

Row | SMILES | activity, negative = inhibition | AC50
24 | CC(=O)N1CC[N+](C)(C)CC1 | -17.8% (inactive) | –
25 | CCN1C[C@@]2(COC)CC[C@H](O)[C@@]34[C@@H]2C[C@@H]([C@@H]13)[C@]1(O)C[C@@H](OC)C2C[C@H]4[C@H]1[C@H]2OC(C)=O | -2.58% [at 25.6 µM] (inactive) | –
26 | c1ccc(CCN2CCCCCC2)nc1 | 38.1% [at 11.4 µM] (inactive) | –
27 | COc1ccc(-n2nc(C(F)(F)F)cc2-c2ccc(Cl)cc2)cc1 | – | 7.94 µM (active)
28 | C=CCN1C(=O)NC(=O)/C(=C/c2cccn2C)C1=O | – | inactive
29 | CC(C)[C@H](CO)Nc1nc(Nc2cccc(Cl)c2)c2ncn(C(C)C)c2n1 | -35.5% (inactive) | –
30 | CNCCc1ccc(O)c(O)c1 | -24.1% (inactive) | –
31 | Cc1nc(-c2ccc(-c3ccc(C(=O)N4CCc5cc6c(cc54)C4(CCN(C)CC4)CO6)cc3)c(C)c2)no1 | – | inactive and 3.98 µM (active)
32 | C[C@]12CC[C@H]3c4ccc(O)cc4CC[C@@H]3[C@H]1CC[C@@H]2OP(=O)(O)O | 34.7% [at 11.4 µM] (inactive) | –
33 | c1cnc(N2CC[C@@]3(CCCNC3)C2)nc1 | -7.58% (inactive) | –
34 | O=C(O)CNC(=O)[C@@H](CS)Cc1ccccc1 | -6.8% (inactive) | –
35 | CC(C)Oc1cccnc1N(C)C1CCN(Cc2ccccc2)CC1 | -43% (inactive) | –
36 | S=P(C1CCCCC1)(C1CCCCC1)[C@H](c1cccnc1)N1CCCC1 | – | 1.26 µM (active)
37 | NC(=O)c1ccc(C(=O)Nc2ccc([As](=O)(O)O)cc2)cc1 | 10.2% [at 11.4 µM] (inactive) | –
38 | O=C(Nc1ccc(Cl)cc1)Nc1nccs1 | – | 25.1 µM (active)
39 | COCC(=O)N1CCC2(CCCN(Cc3ccncc3)C2)CC1 | -34.1% (inactive) | –
40 | Cc1ccc(CCN2CC(C(=O)N3CCC4(CC3)OCCO4)CC2=O)cc1 (stereo unspecified) | -13.7% (inactive) | –
41 | CNCCc1cnc[nH]1 | -29.9% (inactive) | –
42 | C[N+]1(C)CCN(c2ccccc2)CC1 | 32% (inactive) | –
43 | C=C1[C@@H]2C[C@@]3([C@H]1O)[C@H]1C[C@@H]4[C@@]5(C)CC[C@H](O)[C@]4([C@H]1N(CC)C5)[C@H]3C[C@H]2O | 3.61% [at 25.6 µM] (inactive) | –
44 | CCSCC[C@H](N)C(=O)O | -18% [at 11.4 µM] (inactive) | –
45 | O=S(=O)(O)/C(=C\c1ccccc1)c1ccccc1 (tested in a mixture with another compound) | -40.3% [at 11.4 µM] (inactive) | –
46 | N#Cc1ccc(CN2CC[C@@]3(CCCN(C(=O)Oc4ccccc4)C3)C2)cc1 | -34.6% (inactive) | –
